Data taken from PubChem BioAssay.
Results with a measured potency or affinity are listed apart. Values without a mark were called inactive.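 The calls were made as follows: active = a fitted half-maximal concentration no higher than twice the top valid tested dose, with signal falling as cells die; inconclusive = flat curve between -70% and -30%, or poor fit; inactive = the rest, including signal rising instead of falling.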

assay: viability loss in HeLa cells – cell-based, ATP luminescence, cherry-pick samples, cytotoxicity control, dose response (AID 687004); conditions: ATP luminescence (CellTiter-Glo), 48 h; series mostly up to 26 µM; activity change, negative = cytotoxicity: at the top concentration;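 also: 0% = neutral control median and -100% = staurosporine 10 µM control median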

Compound	activity change, negative = cytotoxicity
CCCC#Cc1cnc2c(c1)C(=O)N([C@@H](C)CO)C[C@H](C)[C@H](CN(C)C(=O)Nc1cccc(F)c1)O2	17.2%
Cc1nnc(NC(=O)CSc2ncnc3c2cnn3-c2ccccc2C)s1	8.29%
CO[C@H]1CN(C)C(=O)c2ccc(NC(=O)C3CC3)cc2OC[C@@H](C)N(Cc2ccc(F)cc2)C[C@@H]1C	2.32%
CCNC(=O)C[C@@H]1CC[C@H]2[C@@H](COC[C@@H](O)CN2S(=O)(=O)c2ccccc2F)O1	4.86%
Cc1ccc(NC(=O)C2(C)CCN2C(=O)C2CCCCC2)cc1C (stereo not drawn)	-7.41%
C[C@H](CO)N1C[C@H](C)[C@@H](CN(C)C(=O)Nc2ccc(F)cc2)Oc2c(NS(=O)(=O)c3ccccc3)cccc2C1=O	10.5% [at 23.5 µM]
NC(=O)CN(c1ccccc1)S(=O)(=O)c1ccc(F)cc1	7.47% [at 30 µM]
COc1cccc(C#Cc2cnc3c(c2)C(=O)N([C@H](C)CO)C[C@@H](C)[C@@H](CN(C)C(=O)C2CCOCC2)O3)c1	4.13% [at 23.5 µM]
O=C(Cc1cccs1)N1CCN(c2ccc([N+](=O)[O-])cc2)CC1	10.5%
O=C(NC[C@H]1[C@@H](c2ccccc2)[C@@H](CO)N1C(=O)C1CCC1)NC1CCCC1	0.183%
CC(=O)c1cccc(NC(=S)NC2CCCCC2)c1	6.24%
CCCNC(=O)C[C@@H]1CC[C@H]2[C@@H](COC[C@H](O)CN2Cc2ccccc2F)O1	7.33%
C[C@@H]1CN([C@H](C)CO)C(=O)c2cc(-c3ccc(F)cc3)cnc2O[C@H]1CN(C)CC1CCCCC1	-2.5%
COc1ccc(S(=O)(=O)Nc2ccc3c(c2)C(=O)N([C@H](C)CO)C[C@@H](C)[C@@H](CN(C)C(=O)Nc2ccccc2)O3)cc1	-0.726%
O=C(NC(=S)Nc1ccc(CN2CCOCC2)cc1)c1ccc([N+](=O)[O-])cc1	-4%
CC(=O)N1[C@@H]2CN(S(=O)(=O)c3ccccc3F)c3ccccc3[C@@H]2[C@@H]1CO	11.1%
CC(=O)N1[C@@H]2c3ccc(-c4ccccc4)c(=O)n3C[C@H]1[C@H](CO)[C@H]2C(=O)Nc1ccccc1	-23.6%

Compound	activity change, negative = cytotoxicity
CO[C@@H]1CN(C)C(=O)c2cc(NS(=O)(=O)C3CCCCC3)ccc2OC[C@H](C)NC[C@@H]1C	-5.44%
C[C@@H]1CN([C@@H](C)CO)C(=O)c2cc(NS(=O)(=O)c3ccccc3)ccc2O[C@H]1CN(C)C(=O)NC1CCCCC1	13.9% [at 23.5 µM]
CC(C)NC(=O)Nc1cccc2c1O[C@@H](CN(C)C(=O)Nc1ccccc1)[C@@H](C)CN([C@@H](C)CO)C2=O	6.21%
O=C(C[C@@H]1CC[C@H]2[C@@H](COC[C@H](O)CN2Cc2ccccc2F)O1)NC1CCC1	-1.76%
O=C(C[C@H]1CC[C@H]2[C@@H](COC[C@@H](O)CN2C(=O)Nc2ccc(Cl)cc2)O1)N1CCCCC1	3.38%
CC(Sc1ncnc2c1cnn2-c1ccccc1)C(=O)Nc1ccc(N2CCOCC2)cc1 (stereo not drawn)	-4.32%
C[C@H](CO)N1C[C@H](C)[C@@H](CN(C)C(=O)c2cccc(F)c2)Oc2cc(-c3cncnc3)ccc2S1(=O)=O	8.45%
C[C@@H]1CN([C@@H](C)CO)S(=O)(=O)c2ccc(C#C[C@@H](C)O)cc2O[C@@H]1CN(C)C(=O)C1CCCCC1	-0.708%
COc1ccc(C#Cc2ccc3c(c2)O[C@H](CN(C)C(=O)Nc2cccc(OC)c2)[C@H](C)CN([C@@H](C)CO)S3(=O)=O)cc1	0.479%
C[C@@H]1CN([C@@H](C)CO)C(=O)c2cc(NS(=O)(=O)c3cn(C)cn3)ccc2O[C@@H]1CN(C)C(=O)Nc1cccc2ccccc12	14.9%
CC(C)NC(=O)N(C)C[C@@H]1OCCCC[C@H](C)Oc2ccc(NC(=O)c3ccccc3)cc2C(=O)N([C@H](C)CO)C[C@H]1C	4.23%
CNC[C@@H]1OCCCC[C@H](C)Oc2ccc(NC(=O)c3ccccc3)cc2C(=O)N([C@@H](C)CO)C[C@@H]1C	1.93%
N#C[C@@H]1[C@@H](c2ccccc2)[C@@H](CO)N1C(=O)Cc1ccccc1	-0.713%
C[C@H]1CN([C@@H](C)CO)C(=O)Cc2cc(NS(=O)(=O)c3ccc(F)cc3)ccc2O[C@@H]1CN(C)S(=O)(=O)c1ccc(F)cc1	-0.112%
CCCNC(=O)Nc1ccc2c(c1)C(=O)N(C)C[C@H](OC)[C@@H](C)CN(Cc1cccnc1)[C@H](C)CO2	0.647% [at 23.5 µM]
C[C@@H]1CCCCO[C@@H](CN(C)S(=O)(=O)c2ccc(F)cc2)[C@@H](C)CN([C@@H](C)CO)C(=O)c2cc(NS(=O)(=O)c3ccc(F)cc3)ccc2O1	5.14%
